The text below walks through data of ChEMBL document CHEMBL3988442, “University of Dundee, Small-Polar-MMV Screening Library” (2021).

In all, about 48,000 compounds went through this assay and about 13,000 (27%) showed an effect of 50% or more. This is one part of the list.

The assay relates to Wolbachia pipientis. In words: Anti-Wolbachia Cell-Based Screen. The format is functional. Further details: scale not given: in the data most compounds retested in dose-response had high values. Conditions: 5 µM.
As for `COc1ccc(F)c(F)c1C(=O)N1C[C@@H](CN(C)CCO)[C@@H](CO)C1`, the “Percent Effect” value is recorded as -3.681%. `CC(CC(=O)Nc1ncn(CC(=O)NCc2ccccc2)n1)C1CC1` (stereo unspecified): the “Percent Effect” value is recorded as -9.655%. Regarding `CC(C)Cc1nc(CN2CC(=O)N(C)c3ccccc3C2=O)no1`, the “Percent Effect” value worked out at -12.92%. `CNC(=O)[C@@]12CCC3(CCN(S(=O)(=O)C4CC4)CC3)[C@@H]1CN(C(C)=O)C2`: the “Percent Effect” value was determined as 108%. As to `Cc1noc(C)c1CN(C)C(=O)c1n[nH]c(N)c1-c1ccccc1`, the “Percent Effect” value was 103.1%. With `Cc1ccc(C)c(S(=O)(=O)CCNC2CCc3ncnn3C2)c1` (stereo unspecified) the figure was 114%. Next, `COCCN(Cc1ccc(C)o1)C(=O)Nc1nnc2ccccn12`: -21.85%. For `COc1cc(N2CCC3(CCN(Cc4csc(C)n4)C3)CC2)ncn1.O=C(O)C(F)(F)F`, the “Percent Effect” value was determined as 133.8%. As for `CCCN(CCC)S(=O)(=O)NCCc1cc(C)ccc1OC`, the “Percent Effect” value is recorded as -23%.

Regarding `c1coc(-c2nnc(CN3CCOC(Cn4cccn4)C3)o2)c1` (stereo unspecified), the “Percent Effect” value was -1.801%. With `COCCCN(C)C1CCCN(Cc2noc(C)n2)C1` (stereo unspecified) the figure was -3.028%; with `CC(C)Cc1nc(OCC(N)=O)c(C#N)c2c1CCC2`, 34.66%. Next, `COc1ccc(F)cc1CN1CCCC(c2cc(C(N)=O)[nH]n2)C1` (stereo unspecified): -1.722%. For `NC(=O)Cn1c(SCc2noc(-c3ccsc3)n2)nnc1C1CC1`, the “Percent Effect” value came out at 7.901%. With `CC(C)n1cc(CN2CCCN(C(=O)c3ccco3)CC2)cn1`, the “Percent Effect” value is given as 13.14%.

In the case of `COc1ccc(OC2CCN(C(=O)[C@@H](N)Cc3c[nH]cn3)CC2)cc1`, the “Percent Effect” value came to 108.9%.

Take `O=C(O)C(F)(F)F.c1csc(CN2CCC3(CCCN(c4nncs4)C3)C2)n1` (stereo unspecified): the “Percent Effect” value turned out to be -3.653%.

On to `CC(c1nnc(-c2cccs2)o1)N1CCn2c(nnc2C2CC2)C1` (stereo unspecified), for which the “Percent Effect” value is given as -4.966%. With `COc1ccccc1C(NC(=O)C1CCC1)c1noc(C)n1` (stereo unspecified), the “Percent Effect” value is reported as -10.07%.

In the case of `O[C@H]1[C@H](n2cc(-c3cccnc3)nn2)c2ccccc2C12CCNCC2`, the “Percent Effect” value was 12.4%. With `CN1CCN(C(=O)c2cccn2C)Cc2cccnc21` the figure was 105.6%; with `O=C(c1cc(Cl)c(Br)[nH]1)N1CCN(Cc2ccco2)CC1`, 4.507%. On to `CCc1ncc2c(n1)CN(CC(=O)Nc1ccncc1)CC2`, for which the “Percent Effect” value amounted to 110.2%.

Take `COCCC1(CO)CCCN(CCCc2ccccc2)C1` (stereo unspecified): the “Percent Effect” value is -2.01%. With `CC(NC(=O)Nc1cc(F)cc(F)c1)c1nc[nH]n1` (stereo unspecified) the figure was -15.42%; with `NC(=O)c1cccc(C(=O)N2CCCC(n3ccnc3)C2)c1` (stereo unspecified), 111.9%.

Take `CN(C)c1ncccc1CNS(=O)(=O)c1ccc(F)cc1F`: the “Percent Effect” value was found to be 106.1%.

Consider `CC(NC(=O)c1cc(C(C)C)[nH]n1)C(=O)Nc1ccccc1` (stereo unspecified), for which the “Percent Effect” value is recorded as -6.667%.

Consider `CN(C)c1ccc(-c2cccc(-c3ccn(CCCO)n3)c2)nn1`, for which the “Percent Effect” value is given as 106.7%. As for `Cc1nc[nH]c1CN1CCN(C(=O)c2cccs2)[C@H]2CS(=O)(=O)C[C@H]21`, the “Percent Effect” value was -2.944%. Consider `O=C(c1cnccn1)N1CCN(Cc2ccncc2)c2ncccc2C1`, for which the “Percent Effect” value is given as -4.343%. As for `Cn1c(C(F)(F)F)nn(CCNC(=O)CSCc2ccccc2)c1=O`, the “Percent Effect” value came out at 0.8754%. With `Cn1cnnc1C1CCN(c2cncc(-n3cccn3)n2)CC1` the figure was 0.9995%; with `CC(C)c1nc(C(=O)N2CCCC(n3cncn3)C2)c[nH]1` (stereo unspecified), 7.683%.

`Cn1cc(NC(=O)Nc2ccccn2)cc(Cl)c1=O`: the “Percent Effect” value is recorded as 10.33%. In the case of `Cc1noc(C)c1C(=O)NCC(O)c1ccc(F)cc1F` (stereo unspecified), the “Percent Effect” value is given as 3.33%. Next, `O=C(c1cc2c(s1)CCC2)N1CCN(c2cnccn2)CC1`: 87.73%. In the case of `Cc1cnn(CC2CCCN2Cc2nc3ccccc3n2C)c1` (stereo unspecified), the “Percent Effect” value was 0.7122%. Next, `Cc1cccc(-n2nc(CC(C)C)nc2CCCC(N)=O)c1`: 10.56%.

As for `Cc1ccc(C2=CCN(C(=O)C3CCN(C)C(=O)C3)CC2)cc1` (stereo unspecified), the “Percent Effect” value was 92.67%. With `Cc1ccccc1CNC(=O)CNc1ccc(OC2CCOC2)cc1` (stereo unspecified) the figure was 97.09%; with `Cc1cc(I)cnc1NC(=O)C(C)(C)C`, -4.531%; with `Cc1nc(CNCc2cccnc2Oc2ccc(C)c(F)c2F)c[nH]1`, -6.11%. Turning to `CC(NC(=O)c1cc2n(n1)CCCN(C)C2)c1cn2ccsc2n1` (stereo unspecified), the “Percent Effect” value amounted to -3.947%. `Cn1cccc1C(=O)NC[C@H]1C[C@@H]2CN(C(=O)c3ccco3)C[C@@H]2O1`: the “Percent Effect” value amounted to 102.1%.

As to `Cc1cc(-n2cccn2)ccc1CN1C[C@@H](CN(C)C)[C@@H](CO)C1`, the “Percent Effect” value is on record as 14.35%. Next, `CC(C)n1cnnc1CN(C)Cc1cnc(-c2cccs2)nc1`: 3.781%; `Cc1csc(CNC(=O)NCC(O)c2ccccc2)n1` (stereo unspecified): 14.77%; `Cc1ccc(-c2cc(N)c(=O)n(C(C)C(=O)NC(C)C)n2)o1` (stereo unspecified): 115.3%. With `CN1CCC(NC(=O)CCCc2cc(Cl)sc2Cl)C1=O` (stereo unspecified), the “Percent Effect” value is -5.326%. Take `COC(=O)NCC(=O)NC(c1ccc(Cl)cc1)C(F)(F)F` (stereo unspecified): the “Percent Effect” value is recorded as -6.665%. With `Cc1nc2c(c(N3CCCC(CO)C3)n1)CCN(Cc1ccco1)CC2` (stereo unspecified) the figure was -5.863%. With `O=C(NCc1cccnc1N1CCCCC1)c1ccc2[nH]nnc2c1`, the “Percent Effect” value worked out at 79.06%. As for `CN1CC(=O)N(C2CCNCC2)Cc2c(NCC(C)(C)C)ncnc21`, the “Percent Effect” value is listed as 106.7%. On to `CN(CC(=O)N1CCC(Oc2ccccc2)CC1)c1cnccn1`, for which the “Percent Effect” value is -0.02384%. Consider `CCCn1ncc(CN(Cc2cccnc2)Cc2cccs2)c1C`, for which the “Percent Effect” value was determined as 103.6%. On to `O=C(c1cn(CC(=O)N2CCc3[nH]cnc3C2)c2ccccc12)C1CC1`, for which the “Percent Effect” value was determined as 1.32%. Consider `O=C(CCN1C(=O)CCC1=O)Nc1cnn(-c2ccccc2Cl)c1`, for which the “Percent Effect” value was -6.016%. For `CN(C)CCN1CCCC12CCN(C(=O)c1cccn1C)CC2.O=C(O)C(F)(F)F.O=C(O)C(F)(F)F`, the “Percent Effect” value is listed as -18.28%. Turning to `Cc1cc(S(=O)(=O)Nc2cccc(-n3cccc3)c2)sc1C(=O)O`, the “Percent Effect” value was -5.79%. `COc1cccc(CCC2CCCN(C(=O)c3ccc(OC)o3)C2)c1` (stereo unspecified): the “Percent Effect” value is recorded as -11.16%. Regarding `c1ccc(O[C@H]2COCCN(Cc3cccc4c3OCO4)C2)cc1`, the “Percent Effect” value is given as -7.306%. Next, `CC(C)c1nnc(CN(C)C(c2ccccc2)c2ccc(F)cc2)o1` (stereo unspecified): 6.032%; `Cc1cccc(NC(=O)c2sc(C)nc2C)n1`: 165.1%. Turning to `Cc1cc(C2CCC2)nc(N2CCN(Cc3nccn3C)CC2)n1`, the “Percent Effect” value is recorded as -10.5%.

For `CN(C)c1ncccc1CNS(=O)(=O)c1c(F)cccc1F`, the “Percent Effect” value turned out to be 108%. Next, `Cc1occc1C(=O)N1CCOC2(CCCC2)C1`: 0.5411%; `CN(C)C(=O)C1(CCCc2ccncc2)CCCN1` (stereo unspecified): -8.359%; `O=C(NCC1(O)CCOc2ccccc21)Nc1ccc2c(c1)OCO2` (stereo unspecified): 5.05%.

On to `CC(C)(C)C(O)CN1CCN(Cc2ccc(C#N)cc2)CC1` (stereo unspecified), for which the “Percent Effect” value is on record as 1.533%.

For `O=C1O[C@@H]2CN(c3ccccn3)C[C@@H]2N1CCCc1ccc(F)cc1`, the “Percent Effect” value is given as 2.286%. With `CN(C)CCCN1CC2(CCN(C(=O)C3(C)CCCCO3)CC2)OC1=O` (stereo unspecified), the “Percent Effect” value is listed as 3.267%.

`COCCN1CCC2(C1)c1ccccc1S(=O)(=O)N2C.O=C(O)C(F)(F)F` (stereo unspecified): the “Percent Effect” value turned out to be 90.85%. As to `Cc1cc2nc(C(=O)NCc3cccnc3N(C)C)cc(C)n2n1`, the “Percent Effect” value is -11.37%. Take `CC(C)(C)c1cn2nc(N3CCCC3Cn3cccn3)sc2n1` (stereo unspecified): the “Percent Effect” value worked out at 7.986%. Next, `CCN1C(=O)[C@]2(CC[C@@H]3CN(C(=O)NCC(C)C)C[C@@H]32)N=C1C`: 1.741%.
